Data as given in PubChem BioAssay (NCATS).
Inconclusive results are not listed. Active and inactive are the calls of the source. Calls come from the whole dose curve; as a rule, active = well fitted inhibition curve with a large enough effect; inconclusive = small, poorly fitted or top-dose-only effect; inactive = flat fitted curve, though single readings scatter.

What follows are compounds tested against Ubiquitin carboxyl-terminal hydrolase 1 (Homo sapiens) (UniProt O94782) (assay: Inhibitors of USP1/UAF1: Pilot qHTS (AID 504865;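 note: rhodamine fluorescence freed from ubiquitin-rhodamine substrate followed over time; top concentration of the series differs between compounds; nearly all actives have a fitted effect of over 35% in size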)). Details: purified USP1/UAF1, Ub-rhodamine cleavage fluorescence; series mostly up to 114 µM; activity change, negative = inhibition: at the top concentration.
Text: Deubiquitinating enzymes (DUBs) are a class of enzymes that can cleave isopeptide bond formed between the C-terminal carboxylate of ubiquitin and a lysine side-chain amino group on the target protein. Among them, ubiquitin specific proteases (USPs) constitute the largest DUB family. Human USPs are emerging as promising targets for pharmacological intervention because of their connection to a number of human diseases, including prostate, colon and breast cancer (1, 2), pediatric acute lymphoblastic leukemia (3), and familial cylindromatosis (4). The advantage of inhibiting USPs lies in the potential specificity of therapeutic intervention that can lead to better efficacy and reduce nonspecific side effects.
In a collaboration between the University of Delaware and the NIH Chemical Genomics Center, a high-throughput screen assay was developed to screen for USP1/UAF1 inhibitors. This miniaturized assay has a fluorescent read-out and is used to screen the NIH Molecular Libraries Small Molecule Repository (MLSMR) in order to identify a small molecule that inhibits USP1.
NIH Chemical Genomics Center [NCGC]
NIH Molecular Libraries Probe Centers Network [MLPCN]
Assay Submitter (PI): Zhihao Zhuang, University of Delaware
1. Priolo, C., et al. (2006) The isopeptidase USP2a protects human prostate cancer from apoptosis. Cancer Res 66, 8625-8632
2. Popov, N., et al. (2007) The ubiquitin-specific protease USP28 is required for MYC stability. Nat Cell Biol 9, 765-774
3. De Pitta, C., et al. (2005) A leukemia-enriched cDNA microarray platform identifies new transcripts with relevance to the biology of pediatric acute lymphoblastic leukemia. Haematologica 90, 890-898
4. Kovalenko, A., et al. (2003) The tumour suppressor CYLD negatively regulates NF-kappaB signalling by deubiquitination. Nature 424, 801-805
3 microliters of reagents (buffer in columns 3 and 4 as negative control and 1nM USP1/UAF1 complex in columns 1, 2, and 5-48) are dispensed into Greiner black solid bottom 1536-well assay plates. Compounds are then transferred via Kalypsys pin tool equipped with 1536-pin array (10nl slotted pins, V&P Scientific, San Diego, CA). Following an incubation step of 15 min at room temperature, 1ul of Ub-Rho substrate (150nM final concentration) is added to initiate the reaction. The plates are immediately centrifuged at 1000 rpm for 15 seconds, and subsequently transferred to a ViewLux high-throughput CCD imager (PerkinElmer) wherein kinetic measurements of fluorescence are acquired using 480 nm excitation/540 nm emission filter set (6 reads every 60 seconds, see Table 1). All reagents are diluted in an assay buffer consisting of 50mM HEPES (pH 7.8), 0.5mM EDTA, 0.1 mg/ml BSA, 1mM TCEP, and 0.01% Tween-20.
% is set by controls: 0 for no effect and ±100 for the full control effect.

Ubiquitin carboxyl-terminal hydrolase 1 (Homo sapiens), sequence (O94782 whole entry, looked up): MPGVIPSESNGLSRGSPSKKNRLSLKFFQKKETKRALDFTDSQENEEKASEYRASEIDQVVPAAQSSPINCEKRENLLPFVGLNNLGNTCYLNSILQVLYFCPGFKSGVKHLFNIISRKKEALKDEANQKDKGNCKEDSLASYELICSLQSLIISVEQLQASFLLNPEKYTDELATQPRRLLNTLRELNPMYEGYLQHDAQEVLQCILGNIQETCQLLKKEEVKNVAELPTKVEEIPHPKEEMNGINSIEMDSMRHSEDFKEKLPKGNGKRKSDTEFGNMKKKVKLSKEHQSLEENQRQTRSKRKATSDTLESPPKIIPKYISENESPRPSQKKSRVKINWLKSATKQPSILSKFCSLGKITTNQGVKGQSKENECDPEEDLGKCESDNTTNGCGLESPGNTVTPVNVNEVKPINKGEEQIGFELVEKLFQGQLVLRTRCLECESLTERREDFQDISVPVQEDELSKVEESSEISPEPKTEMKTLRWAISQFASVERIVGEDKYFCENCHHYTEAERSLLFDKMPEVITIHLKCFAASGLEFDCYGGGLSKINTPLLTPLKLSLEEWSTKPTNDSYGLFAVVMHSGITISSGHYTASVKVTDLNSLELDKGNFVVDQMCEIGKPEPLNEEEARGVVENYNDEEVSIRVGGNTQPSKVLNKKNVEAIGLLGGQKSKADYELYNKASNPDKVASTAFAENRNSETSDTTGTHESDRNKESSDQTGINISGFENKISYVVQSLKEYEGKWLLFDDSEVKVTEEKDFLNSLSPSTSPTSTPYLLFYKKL

Compound | activity change, negative = inhibition | outcome
Cc1ccc(O)c(C(CCN(C(C)C)C(C)C)c2ccccc2)c1 (stereo not given) | -7.47% (inactive) | 
CN(N=O)C(=O)N[C@H]1C(O)OC(CO)[C@@H](O)[C@H]1O (stereo not given in full) | -1.23% (inactive) | 
Cc1cc(O)c2c(c1)C(=O)c1cccc(O)c1C2=O | -4.38% (inactive) | 
Nc1nc2c(c(=O)[nH]1)N(C=O)[C@H](CNc1ccc(C(=O)N[C@@H](CCC(=O)O)C(=O)O)cc1)CN2 | 17% [at 54.9 µM] (inactive) | 
O=C(O)C=Cc1ccc(Cn2ccnc2)cc1 | -7.26% (inactive) | 
CCOC(=O)C1=C(C)NC(=S)NC1c1cccc(O)c1 (stereo not given) | -1.59% (inactive) | 
c1coc(CNc2ncnc3nc[nH]c23)c1 | 9.02% [at 54.9 µM] (inactive) | 
CN(C)CC[C@H](c1ccc(Cl)cc1)c1ccccn1 | 6.04% [at 54.9 µM] (inactive) | 
COc1ccc([C@@H]2CNC(=O)C2)cc1OC1CCCC1 | -8.67% [at 54.9 µM] (inactive) | 
C[C@@]12C(=O)OC(=O)[C@@]1(C)C1CCC2O1 | -7.02% (inactive) | 
OCC(O)C(O)C(O)CO (stereo not given) |  | inactive
CCN1CCN(C(=O)N[C@H](C(=O)N[C@@H]2C(=O)N3C(C(=O)O)=C(CSc4nnnn4C)CS[C@@H]23)c2ccc(O)cc2)C(=O)C1=O | 8.43% [at 54.9 µM] (inactive) | 
COc1ccc(C(C)=O)c(O)c1 | -7.6% (inactive) | 
COc1ccc2c(c1OC)C(=O)OC2[C@H]1c2c(cc3c(c2OC)OCO3)CCN1C (stereo not given in full) | 5.14% [at 54.9 µM] (inactive) | 
O=c1[nH]c(=O)n([C@H]2C[C@@H](O)[C@@H](CO)O2)cc1C=CBr | -0.0829% (inactive) | 
